In PubChem BioAssay AID449762 (Southern Research Specialized Biocontainment Screening …, 2010) one finds inhibition data, which are given here for 95 molecules.

Among all 330,000 compounds or so, about 1,900 (0.58%) were called active. Roughly 4% stayed inconclusive and do not appear here. Not all results are given here. Entries with a potency or affinity are not part of this list. Values without a mark were called inactive. No stated cut-off is given here; in the data, inconclusive means inhibition above about 70% without an active follow-up result; inactive means below that.

The nature of the experiment: M. tuberculosis growth inhibition, HTS (AID 449762).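 Further: bacterial growth assessed after seven days of incubation.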 Particulars: M. tuberculosis H37Rv growth inhibition, 7H9 media; at 25 µM; active compounds read high.
Consider `O=c1c(/C=N/OCc2ccc(Cl)cc2Cl)c[nH]n1-c1cccc(Cl)n1`, for which the inhibition was 34.5%.
The result for `O=c1c(C=Nc2ccc(Cl)cc2)c[nH]n1-c1cccc(Cl)n1` reads 0.34%.
The same measure for `Cc1nc2c(C(F)(F)F)cccc2c2c1CCS2`: 0.87%.
The same measure for `Cc1cccc(NC(=O)C2CCCN(S(=O)(=O)c3c(C)nn(C)c3C)C2)c1` (stereo not given): -8.6%.
As to `O=C(Nc1ccccc1)c1ccccc1OS(=O)(=O)c1ccccc1`, the inhibition is 0.76%.
The same measure for `O=Cc1ccccc1OS(=O)(=O)c1ccccc1`: -6.41%.
The result for `C/C(=N\NC(=O)CN(c1ccccc1)S(C)(=O)=O)c1ccccc1O` reads -3.69%; that for `Cc1cc(OC(C)C(=O)NCC2CCCO2)cc(C)c1Cl` (stereo not given), 11.1%; that for `CCn1cnc2sc(C(=O)O)c(C)c2c1=O`, -6.99%.
The same measure for `CCn1cnc2sc(C(=O)N3CCN(c4ccc(OC)cc4)CC3)c(C)c2c1=O`: -8.96%; for `Cc1[nH]n(-c2ccc(Br)cc2)c(=O)c1C=Nc1ccc(S(=O)(=O)Nc2nccs2)cc1`: 68.2%; for `Cc1ccc(-n2[nH]c(C)c(C=Nc3ccc(S(=O)(=O)Nc4nc(C)cc(C)n4)cc3)c2=O)c(C)c1`: -3.23%.
As to `C[C@H](CO)N1C[C@H](C)[C@@H](CN(C)C)Oc2c(NS(=O)(=O)c3ccccc3)cccc2C1=O`, the inhibition is 0.58%.
The same measure for `O=C(NC1CC1)C1CCN(C2CCN(C(=O)/C=C/c3cccs3)CC2)CC1`: -5.63%; for `O=C(CNC(=O)c1cccs1)OCc1ccc(Br)cc1`: -2.09%.
The same measure for `O=C(CCC(=O)N(c1ccc(F)cc1)C(C(=O)NC1CCCC1)c1ccncc1)Nc1cccnc1` (stereo not given): -10.1%; for `CC(=O)Nc1ccc(C(=O)CN2C(=O)NC3(CCOc4ccccc43)C2=O)c(F)c1` (stereo not given): -3.12%; for `CCCCOC(=O)CCn1c(=S)oc2ccccc21`: 23.9%.
The same measure for `CCCNC(=O)CCn1c(=S)oc2ccccc21`: 2.75%; for `Cc1ccc(Cl)cc1-n1c(O)c(C=NCCCN2CCOCC2)c(=O)[nH]c1=O`: -2.44%.
As to `COc1ccc(C2=CN(Cc3ccccc3)C(c3ccccc3)CC2=O)cc1` (stereo not given), the inhibition was -2.25%.
The result for `Cc1cc(C)c(NC(=O)c2cc3c(nc4sccn43)s2)c(C)c1` reads -18.3%; that for `CCN(C(=O)COC(=O)c1[nH]c(C)c(C(C)=O)c1C)C1CCS(=O)(=O)C1` (stereo not given), -10.7%; that for `CCn1c2ccccc2c2cc(NC(=O)c3ccc([N+](=O)[O-])cc3)ccc21`, 9.29%.
The result for `O=C(Nc1ccc(N2CCOCC2)cc1)c1ccc([N+](=O)[O-])cc1` reads 1.26%; that for `CCN(CC)CCNC(=O)c1cn(-c2ccccc2)nc1-c1cccs1`, 5.6%; that for `CN(C)c1ccc(NC(=O)c2cn(-c3ccccc3)nc2-c2cccs2)cc1`, -2.85%.
The same measure for `Cc1oc(-c2cccc(Cl)c2)nc1CSc1nc2c(c(=O)[nH]1)CCC2`: -10.8%.
As for `Cn1c(-c2ccccc2)cnc1NCc1cc(Cl)ccc1O`, the inhibition was 10.7%.
The same measure for `Cn1c(-c2cccc(Br)c2)cnc1NCc1ccccc1O`: 42.5%.
The same measure for `Cc1cccc(C)c1N/C=C/c1onc(C)c1[N+](=O)[O-]`: -4.35%; for `Cc1ccc(N/C=C/c2onc(C)c2[N+](=O)[O-])cc1`: -2.82%.
The same measure for `COc1ccc(NC(=O)c2ccco2)cn1`: -3.96%; for `Cn1ccnc1SCC(=O)Nc1ccc(Cl)cn1`: -1.74%.
Regarding `CCCCn1c(SCc2nc3ccccc3s2)nc2cc(S(N)(=O)=O)ccc21`, the inhibition was 1.21%.
The result for `CCCCn1c(SCc2c(C)noc2C)nc2cc(S(N)(=O)=O)ccc21` reads -4.65%; that for `Cc1ccc(C)c(NC(=O)c2c(Cl)nc3ccccn23)c1`, 10.7%; that for `Cc1ccc(-c2nc(-c3ccncc3)no2)cc1`, -14.2%.
Turning to `Brc1ccc(-c2nc(-c3ccncc3)no2)cc1`, the inhibition is 1.44%.
`O=[N+]([O-])c1ccc(-c2nc(-c3ccncc3)no2)cc1`: the inhibition was 7.86%.
With `O=[N+]([O-])c1cccc(-c2nc(-c3ccncc3)no2)c1`, the inhibition is -2%.
The result for `CCn1ccc(C(=O)Nc2ccc3c(c2)CCC3)n1` reads -10.2%; that for `COc1ccc(/C=N/n2c(C)nc3ccccc3c2=O)cc1OC`, 7.03%; that for `NC(=O)c1ccc(NC(=S)NCc2ccco2)cc1`, -0.21%.
The result for `O=C(NNC(=O)C12CC3CC(CC(C3)C1)C2)c1cnccn1` reads -6.86%; that for `O=C(NNC(=O)C12CC3CC(CC(C3)C1)C2)c1ccncc1`, 2.26%.
The same measure for `COc1ccc(CCOC(=O)c2ccc(NC(=O)CC#N)cc2)cc1`: -3.16%; for `Cc1c(C(=O)NCCCN2CCCC2=O)oc2c(Cl)cccc12`: -3.89%.
Consider `CC(=O)C1=C(C)Nc2ncnn2C1c1ccc(Br)cc1` (stereo not given), for which the inhibition was 2.48%.
The same measure for `Cc1nn(CC(=O)Nc2c(C)n(C)n(-c3ccccc3)c2=O)c(C)c1[N+](=O)[O-]`: -2.07%; for `COc1ccc(NC(=O)CCC(=O)N(Cc2ccc(OC)c(OC)c2)c2nccs2)c(OC)c1`: -1.87%.
The result for `O=c1cc(-c2ccccc2)[nH]c2ccccc12` reads 3.78%; that for `O=c1nc(-c2ccccc2)c2ccccc2[nH]1`, -8.68%; that for `Cc1ccc2c(c1)c1c(n2C)C(=O)CCC1`, -12%.
For `c1cc2c(cc1C1CCCCC1)c1c3n2CCN=C3CCC1`, the inhibition is -6.21%.
The result for `COc1cccc(OCC(=O)Nc2c3c(nn2-c2ccccc2)CS(=O)(=O)C3)c1` reads 4.27%; that for `Cc1ccc(/C=N/NC(=O)Cc2cccn2C)s1`, 4.27%; that for `COC(=O)C1=C(C)Nc2c(c(=O)n(C)c(=O)n2C)C1c1cccs1` (stereo not given), -11.8%.
Regarding `Cc1noc(C)c1C(=O)OCC(=O)Nc1cc(Cl)ccc1Oc1ccccc1`, the inhibition was 2.51%.
The result for `Cc1ccc(N(CC(=O)Nc2cccc(Cl)c2C)S(C)(=O)=O)cc1` reads 7.2%; that for `O=C(Cc1cccc(NC(=O)C2CCCN(C(=O)C3CCC3)C2)c1)Nc1cccc(C(=O)N2CCCC2)c1` (stereo not given), -9.14%; that for `Cc1cccc(C(=O)N2N=C(c3ccc(NS(C)(=O)=O)cc3)CC2c2cccs2)c1` (stereo not given), 2.79%.
For the molecule `CS(=O)(=O)Nc1ccc(C2=NN(C(=O)c3ccccc3)C(c3cccs3)C2)cc1` (stereo not given), the inhibition is 26.9%.
With `O=C(O)C(O)C(O)C(O)C(O)C(=O)O` (stereo not given) (tested in a mixture with another compound), the inhibition was 3.48%.
The same measure for `CCN(C[C@H]1N[C@@](Cc2ccccc2)(C(=O)OC)[C@H]2C(=O)N(C)C(=O)[C@@H]12)C(=O)Nc1ccc(F)cc1`: 4.09%.
The result for `COc1ccc(Oc2ccc(/C=C/C(=O)c3ccc(O)cc3)cc2[N+](=O)[O-])cc1` reads 8.6%.
The same measure for `CN(C)c1ccc(/C=C/C(=O)c2ccccc2)cc1[N+](=O)[O-]`: 16.9%; for `COC(=O)c1cccc2c1NC(=O)C2=O`: 3.61%.
With `O=C(NCc1ccccc1Cl)c1cccc(OC2CCN(C(=O)C3CC3)CC2)c1`, the inhibition is 5.75%.
The same measure for `COc1ccccc1C1CC(c2ccc(F)cc2)Nc2ncnn21` (stereo not given): -11.3%.
The same measure for `COc1ccccc1C1CC(c2ccc(C)cc2)Nc2ncnn21` (stereo not given): -9.91%; for `COC(=O)CN(c1ccc(C)cc1)S(=O)(=O)c1ccc(F)cc1`: 14.1%.
The result for `CSc1ccc(Cl)c(C(=O)NNC(=O)c2cccs2)c1` reads 1.28%; that for `Cc1ccc(OCC(=O)N/N=C/C=C/c2ccco2)cc1`, -6.27%.
On to `CCOC(=O)N/N=C\C=C\c1ccco1`, for which the inhibition is -0.79%.
The result for `COc1ccc(OC)c2c1cc(C(=O)N[C@H](C(=O)N1CCC(C(=O)O)CC1)C(C)C)n2C` reads -15.1%.
The result for `O=C(O)c1ccc(Cl)c(NCc2cccnc2)c1` reads -9.94%; that for `CCCc1cc(=O)[nH]c(SCC(=O)Nc2c(C)cccc2C)n1`, 0.09%; that for `Cc1cc(C(=O)NCCC(C)C)c2ccccc2n1`, -3.78%.
The same measure for `CC(C)(C)c1ccc(OCCNCc2ccccc2)cc1`: 14.6%.
With `C[N+](C)(CCOc1ccccc1)Cc1ccccc1` (tested in a mixture with another compound), the inhibition was -1.38%.
The result for `CN(Cc1ccco1)C(=O)c1ccc(S(=O)(=O)N2CCCCCC2)cc1` reads 2.26%.
For `COc1ccc(COC(=O)c2ccc(C)c(S(=O)(=O)N3CCOCC3)c2)cc1F`, the inhibition is -4.83%.
Take `C[n+]1c(-c2ccccc2)cc(-c2ccc(O)cc2)cc1-c1ccccc1`: the inhibition was 3.36%.
The result for `C[n+]1c(-c2ccccc2)cc(-c2ccc(Cl)cc2)cc1-c1ccccc1` reads -0.15%; that for `COCCCNC(=O)CN(c1cc(C(F)(F)F)ccc1Cl)S(C)(=O)=O`, -8.65%.
On to `COC(=O)c1c(C)nn(-c2ccc(OC(F)(F)F)cc2)c1-c1snnc1C`, for which the inhibition is 5.4%.
For `COc1ccc(CCN(C)C(=O)C2CC(=O)N(Cc3ccc(C)cc3)C2)cc1OC` (stereo not given), the inhibition is -4.64%.
The result for `O=C1Nc2ccc(Br)cc2C1(O)c1ccccc1` (stereo not given) reads -1.54%; that for `O=C1NC2(Nc3ccccc31)C(=O)Nc1ccc(Br)cc12` (stereo not given), 6.01%; that for `O=C(Nc1ccc([N+](=O)[O-])cc1)c1cccc(S(=O)(=O)Nc2ccccn2)c1`, -2.42%.
The result for `O=c1c2c([N+](=O)[O-])cc([N+](=O)[O-])cc2nc2ccccn12` reads 4.66%; that for `COc1ccccc1-n1cc2ccc([N+](=O)[O-])cc2n1`, -3.35%.
The result for `COc1ccc(-n2cc3ccc([N+](=O)[O-])cc3n2)cc1` reads -3.43%; that for `O=[N+]([O-])c1cnc2ccccc2c1`, -7.59%.

One may read the inhibition as the change of the read-out against control, counted positive when it falls.
